Measurements: PubChem BioAssay (NCATS)
Results filed as inconclusive are left out. The source made the active and inactive calls. Calls follow the shape of the dose curve; as a rule, active = well fitted curve in the direction sought with a large enough effect; inconclusive = small, poorly fitted or top-dose-only effect, or another doubt; inactive = no such curve, though single readings can be large; an effect the other way counts as inactive or inconclusive.

How the values were obtained:
[1] = target: Nuclear receptor subfamily 1 group I member 3 (Homo sapiens) (UniProt Q14994); experiment: qHTS for Constitutive Androstane Receptor (CAR) Antagonist screened against the NCATS CANVASS Library (AID 1347372)
Outline: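 Antagonist mode: compound added alongside 50 nM CITCO to HepG2-hCAR-CYP2B6 reporter cells, 24hr at 37C. Viability by CellTiter-Fluor fluorescence, then CAR-driven luciferase by ONE-Glo luminescence.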

[2] = target: Nuclear receptor subfamily 1 group I member 3 (Homo sapiens) (UniProt Q14994); experiment: qHTS for Constitutive Androstane Receptor (CAR) Agonist screened against the NCATS CANVASS Library (AID 1347373)
Outline: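 Agonist mode with 1.5uM PK11195 present: compounds for 24hr on HepG2-hCAR-CYP2B6 cells. CellTiter-Fluor fluorescence (ex 405, em 540 nm) gives viability; ONE-Glo luminescence reports CAR activation.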

[3] = qHTS for Hypoxia signaling pathway (HIF-1) antagonists against the NCATS CANVASS Library (AID 1347374)
Outline: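 Antagonism scored as loss of CoCl2-driven (60 uM stock added) HRE beta-lactamase signal, read by CCF4 FRET at 460/530 nm. Compounds were tested in an 11-point series on ME-180 reporter cells for 17 hrs at 37C, with parallel CellTiter-Glo cytotoxicity.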

[4] = qHTS for Hypoxia signaling pathway (HIF-1) agonists against the NCATS CANVASS Library (AID 1347375)
Outline: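 Beta-lactamase reporter under HRE control in ME-180 cells; compounds (11-point qHTS series) added after 5 hrs plating, then 17 hrs at 37C. FRET substrate read after 2 hr; same-well CellTiter-Glo luminescence gave viability and normalization.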

[5] = 10-beta competent E. coli microbial cell viability qHTS against the NCATS CANVASS Library (AID 1347376)
Outline: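 Read-out: BacTiter-Glo ATP luminescence, taken 20 min after reagent addition. Beforehand, 10-beta competent E. coli at 0.2 OD had been incubated overnight at 37C with compounds at 11 concentrations.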

[6] = DH5-alpha competent E. coli microbial cell viability qHTS against the NCATS CANVASS Library (AID 1347377); details: outcome: at 46.1 µM (top of the series)
Outline: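 Bacterial viability as ATP-dependent luminescence (BacTiter-Glo), read after overnight 37 °C exposure of DH5-alpha competent E. coli to compounds in 11-point titration.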

[7] = qHTS for H2AX Agonists against the NCATS CANVASS Library (AID 1347378)
Outline: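 CHO-K1 cells were plated overnight at 37C, then exposed to compounds (concentration series, 0.76% DMSO final) for 3 hr at 37C. Lysates received Eu-cryptate anti-pH2AX (S139) and d2 anti-H2AX antibodies; after 24 hr at room temperature, TR-FRET 665/620 nm ratio was read.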

[8] = qHTS for Inflammasome Signaling Inhibitors: IL-1-beta AlphaLISA screen against the NCATS CANVASS Library (AID 1347379); details: outcome: at 57.5 µM (top of the series)
Outline: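 Secreted IL-1B from human THP-1 cells quantified by AlphaLISA 16 hr after compound addition (final up to 57.5 uM). A 1 hr compound pretreatment preceded inflammasome activation with 250 ng/mL LPS plus 1.25 mM ATP (final).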

[9] = qHTS for Antimalaria activity screened against the NCATS CANVASS Library (AID 1347380)
Outline: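 SYBR Green fluorescence at 485/535 nm was read 18 hr after lysis. This followed a 72 hr incubation at 37C in 5% O2, 5% CO2 of Dd2-infected erythrocytes (0.3% parasitemia, 2.5% final hematocrit) with compounds titrated over 11 concentrations.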

[10] = Inflammasome Signaling qHTS Counterscreen: IL-1-beta AlphaLISA counterscreen against the NCATS CANVASS Library (AID 1347381)
Outline: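 Purified IL-1-beta (4 pg/well) + compound, 11-pt conc. series; acceptor beads 6 ug/mL + biotin-Ab 0.6 nM final, 1 h RT; SA-donor 24 ug/ml final, 30 min dark RT; read ex 680/em 615.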

[11] = Cytotoxicity qHTS for assessment of Hepg2 cells membrane integrity screened against the NCATS CANVASS Library (AID 1347387)
Outline: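 Membrane damage quantified as fluorescent LDH-release signal (ex 560, em 590 nm) in HepG2 cells treated 5 hr at 37C. qHTS format, 11 concentrations spanning 0.59 nM - 46 uM final, cells plated at 2000 per well the night before.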

[12] = qHTS for Activators of p53 Stress Response Pathway screened against the NCATS CANVASS Library (AID 1347388)
Outline: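 Beta-lactamase reporter driven by p53 response elements in HCT-116 cells, read as the 460 nm/530 nm emission ratio after CCF4 loading, following 16 h of exposure to an 11-point series. Cell viability was measured in the same wells by CellTiter-Glo luminescence.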

[13] = qHTS assay for small molecule disruptors of mitochondrial membrane potential screened against the NCATS CANVASS Library (AID 1347389)
Outline: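 Mitochondrial membrane potential in HepG2: 1 h compound treatment (11-point concentration series), 30 min m-MPI dye at 37C, then dual fluorescence of J-aggregates (ex 540/em 590) and monomers (ex 490/em 535); lower red/green ratio indicates depolarization.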

[14] = Secretion counterscreen for inhibitors of the SERCaMP assay screened against the NCATS CANVASS Library (AID 1347390)
Outline: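 SH-SY5Y cells expressing constitutively secreted GLuc, 1000 cells/well, attached 4 h at 37C, then exposed to compounds (0.001 - 77 uM, 11-pnt series) for 20 h. Coelenterazine added; luminescence read to flag secretory-pathway interferers.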

[15] = qHTS for activators of Nrf2/ARE signaling pathway screened against the NCATS CANVASS Library (AID 1347391)
Outline: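 Eleven-point qHTS, 16 h treatment of HepG2 cells carrying an ARE-driven beta-lactamase reporter; CCF4 ratio read (405 nm excitation, 460 and 530 nm emission), with CellTiter-Glo ATP luminescence for viability.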

[16] = qHTS for activators of dead-cell proteases activity screened against the NCATS CANVASS Library (AID 1347392)
Outline: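 Luminescent dead-cell protease readout (AAF-aminoluciferin, 15 min, room temperature) after 5 h compound treatment of HepG2 cells (2000/well, pre-attached 18 h). Eleven concentrations.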

[17] = qHTS for inhibitors of ER calcium dysfunction: SERCaMP assay screened against the NCATS CANVASS Library (AID 1347393)
Outline: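 Thapsigargin-induced ER calcium depletion drives GLuc-SERCaMP secretion from SH-SY5Y cells; compounds given 16 h beforehand were scored by lowered coelenterazine luminescence after 4 h challenge.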

[18] = Vero-766 cells viability qHTS against the NCATS CANVASS Library: Counterscreen for Zika virus inhibition assay (AID 1347394)
Outline: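 Uninfected Vero 766 (African green monkey) cells, 1000/well, attached overnight, then exposed 72 h at 37C to compounds (11-point qHTS). Viability read by CellTiter-Glo luminescence; media-only wells served as 100% inhibition.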

[19] = qHTS for inhibitors of Wild type Zika virus screened against the NCATS CANVASS Library (AID 1347396)
Outline: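 Luminescent CellTiter Glo read-out of virus-induced cytotoxicity, 72 h post-infection, in Vero 766 cells. Compounds were tested at 11 concentrations; uninfected, vehicle-treated wells defined 100% inhibition.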

[20] = Viability qHTS for inhibitors of the SERCaMP assay screened against the NCATS CANVASS Library (AID 1347400)
Outline: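 CellTiter-Glo luminescence measured cytotoxicity after 48 h at 37C of compound treatment (11-point series). Cells were SH-SY5Y-GLuc SERCaMP MJH297 derivatives, seeded at 1000 per well 4 h beforehand.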

Measured: outcome

Chain of Nuclear receptor subfamily 1 group I member 3 (Homo sapiens) (Q14994 whole entry, looked up): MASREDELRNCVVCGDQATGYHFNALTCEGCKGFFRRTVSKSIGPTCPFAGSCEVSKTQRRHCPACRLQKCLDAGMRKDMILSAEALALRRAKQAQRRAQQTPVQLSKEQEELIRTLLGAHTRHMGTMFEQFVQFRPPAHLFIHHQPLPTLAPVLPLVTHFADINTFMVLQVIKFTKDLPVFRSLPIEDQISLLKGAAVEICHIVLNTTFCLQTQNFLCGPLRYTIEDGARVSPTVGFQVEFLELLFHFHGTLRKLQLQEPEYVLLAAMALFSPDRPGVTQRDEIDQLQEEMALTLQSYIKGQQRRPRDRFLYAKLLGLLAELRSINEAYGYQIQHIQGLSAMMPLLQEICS

NCCc1c[nH]c2ccccc12
inactive: all assays above

NCCc1c[nH]c2ccc(O)cc12
inactive: all assays above
